High-throughput results deposited in PubChem BioAssay by several laboratories.
Sampled rows, rich in hits. Any-hit rate of the full collection: about 2.3%.
Kir21 inh = inhibitors of mouse Kir2.1 inward-rectifier potassium channel | HEK293-Kir2.1, FluxOR thallium flux fluorescence; active compounds read low | B-score at 10 µM | actives 0.85% (n = 310,000) | Inward rectifier potassium channel 2 (Mus musculus), P35561;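 active means fluorescence ratio B-score at or below minus 3 SD of library scores, with starting-brightness B-score within 2 SD, cut at about -4.2 in these data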;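 further: channel flux triggered by added potassium and thallium sulfate stimulus; B-score of peak minus minimum fluorescence over baseline after thallium stimulus; more negative B-score means stronger Kir2.1 block with less thallium influx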
Rce1 inhib = yeast Rce1p protease inhibitors, primary screen, biochemical, fluorescence, cell-free homogeneous. CAAX prenyl protease 2 (Saccharomyces cerevisiae (strain ATCC 204508 / S288c)), Q03530. yeast membranes, quenched prenylated peptide cleavage fluorescence. calls only. actives 0.27% (n = 290,000);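 active means fall in fluorescence gain of 50% or more versus controls, with final raw signal at or below 3038400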
Target sequence (Q03530 whole entry, looked up): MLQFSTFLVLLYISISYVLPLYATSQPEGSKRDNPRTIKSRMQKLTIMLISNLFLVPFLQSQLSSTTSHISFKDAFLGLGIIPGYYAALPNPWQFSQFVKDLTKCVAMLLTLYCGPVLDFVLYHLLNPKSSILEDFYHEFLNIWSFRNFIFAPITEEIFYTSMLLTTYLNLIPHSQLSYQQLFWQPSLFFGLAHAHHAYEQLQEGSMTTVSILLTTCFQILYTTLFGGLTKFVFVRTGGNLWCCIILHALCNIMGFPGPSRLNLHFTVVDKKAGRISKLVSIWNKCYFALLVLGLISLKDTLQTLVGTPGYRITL
FID counter = compounds displacing fluorescent DNA intercalator, primary screen, artefact control for HCV NS3 helicase inhibitor project, biochemical, FID fluorescence; DNA fluorescent intercalator displacement; inhibition, % at 7.9 µM; actives 0.17% (n = 290,000); AID 1845, 2009; in the data active means inhibition above about 37%;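 further: higher means more ethidium bromide displaced from hairpin DNA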
M18AAP inhibitor = PfM18AAP inhibitors, malaria aminopeptidase, primary screen, biochemical, QFRET, recombinant enzyme; M18 aspartyl aminopeptidase (Plasmodium falciparum 3D7); H-Glu-NHMec fluorogenic cleavage; inhibition, % at 7.35 µM; actives 1.2% (n = 290,000);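 active means inhibition above the campaign mean inhibition over all tested compounds plus 3 SD, cut at about 28% in these data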
hERG inh = hERG channel inhibition, counter-screen for Kir2.1 inhibitor project, cell-based, thallium flux. shares compounds with Kir21 inh. hERG-expressing cells. inhibition, % at 10 µM. actives 20% (n = 320);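 further: host cells are CHO cells stably expressing hERG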
KCNK9 inh = KCNK9 channel inhibition, selectivity assay for Kir2.1 inhibitor project, cell-based; AID 2329, 2010; KCNK9-expressing cells, ion flux inhibition; actives 5% (n = 320); inhibition, % at 10 µM; shares compounds with Kir21 inh
Kir2-1 patch inh = mouse Kir2.1 channel blockers, Kir2.1 inhibitor project, cell-based, secondary, automated electrophysiology; shares compounds with Kir21 inh; Kir2.1 cells, automated patch-clamp current inhibition; inhibition, % at 25 µM; actives 71% (n = 320)
Hits are given with their value; 0 = inactive; - = no result shown. Unless noted, how the calls were made is not given here.

SMILES	Kir21 inh	Rce1 inhib	FID counter	M18AAP inhibitor	hERG inh	KCNK9 inh	Kir2-1 patch inh
COc1ccc(CN2CCN(Cc3cccc(Oc4ccccc4)c3)CC2)c(OC)c1OC	0	0	0	0	-	-	-
C=CCc1ccccc1OCCNCc1ccccc1	-8.9	0	0	0	0	0	75%
Cc1cc(C)c(C(=O)COC(=O)c2cc([N+](=O)[O-])ccc2N2CCOCC2)cc1C	0	0	-	-	-	-	-
C=CCNc1nc(NCc2ccccc2)c(C#N)c2c1CN(C)CC2	-6.8	0	0	0	64%	0	1.6%
COC(=O)C1=C(C)N(Cc2ccccc2)C(=NCCc2ccccn2)N[C@H]1c1cccc(F)c1	-6.7	0	0	0	0	0	3.0%
COC(=O)c1ccc(C(=O)OC)c(NC(=O)CN(c2ccccc2)S(=O)(=O)N(C)C)c1	0	0	0	0	-	-	-
Cc1ccc(OCC(O)CNCc2ccc(F)cc2)cc1 (configuration not stated)	-8.8	0	0	0	0	0	77%
CCOC(=O)CC1C(=O)NCCN1Cc1cccs1 (configuration not stated)	0	0	0	0	-	-	-
Cc1ccc(CNC(=O)CCc2cn(C)c3ccccc23)cc1	0	0	0	0	-	-	-
CCOc1cc(/C=N/O)ccc1OS(=O)(=O)c1ccc(C)cc1	-7.5	0	0	0	0	0	6.7%
CN(CCOc1ccccc1Cl)Cc1ccccc1	0	0	0	0	-	-	-
CCN(c1ccccc1)S(=O)(=O)c1ccc(F)cc1	-6.2	0	0	0	0	0	37%
COc1ccc(/C=C/C(=O)OC(C)C(=O)c2ccccc2)cc1OC (configuration not stated)	0	0	-	-	-	-	-
CC(C)(C)c1ccc(NC(=O)CCNC(=O)c2ccco2)cc1	0	0	0	0	-	-	-
CN1CCC(N(C)C(=O)c2cc(=O)c3ccccc3o2)CC1	0	0	0	0	0	0	0
CCCCN1C(=O)C(=Nc2cccc3cnccc23)c2ccccc21	-7.5	0	0	0	0	0	0
CN1/C(=C\C(=O)c2ccco2)C(C)(C)c2ccccc21	0	0	0	0	-	-	-
CCn1c(COc2ccccc2)nnc1SCc1ccc(C#N)cc1	-6.5	0	0	0	0	0	25%
CCn1c(CSc2nc3ccccc3s2)nnc1SCC(=O)OC(C)(C)C	-8.7	0	0	0	0	0	31%
O=C(NCc1n[nH]c(=S)n1-c1ccccc1)c1ccc(S(=O)(=O)N2CCOCC2)cc1	0	0	0	0	-	-	-
CCCN1CCC(NC23CC4CC(CC(C4)C2)C3)CC1	-9.8	0	0	0	0	0	41%
S=c1nccc(-c2ccc(Cl)cc2)[nH]1	0	0	0	0	-	-	-
CN(C)CC/C=C1\c2ccccc2Sc2ccc(Cl)cc21	-8.1	0	0	0	58%	0	28%
OCCNCC(O)CN1c2ccccc2Sc2ccccc21 (configuration not stated)	0	0	0	0	-	-	-
O=C(NCc1ccco1)c1cccnc1Cl	0	0	0	0	-	-	-
SMILES	Kir21 inh	Rce1 inhib	FID counter	M18AAP inhibitor	hERG inh	KCNK9 inh	Kir2-1 patch inh
CC1CC(=O)N(CC(=O)Nc2ccccc2F)c2ccccc2S1(=O)=O (configuration not stated)	0	0	0	0	-	-	-
Cc1ccc(O)c(CNCCNCc2cc(C)ccc2O)c1	-6.1	0	-	-	0	0	51%
COc1cc(-c2cc(=O)c3c(O)c(OC)c(OC)c(OC)c3o2)cc(OC)c1OC	0	0	-	-	-	-	-
NS(=O)(=O)c1ccc(CCNCc2cc(Br)ccc2OCc2ccccc2F)cc1	-6.3	0	0	0	0	46%	12%
Cc1cc(C(=O)Nc2nc3c(C)cccc3s2)c(C)o1	0	0	0	0	-	-	-
NS(=O)(=O)c1ccc(CCNCc2ccccc2OCc2ccc(Cl)cc2)cc1	-8.2	0	0	0	65%	0	31%
O=c1[nH]c2ccc([N+](=O)[O-])cc2nc1/C=C(\O)c1ccccc1	0	0	0	0	-	-	-
C#CC(CO)N(CCN(Cc1ccccc1)C(C#C)CO)Cc1ccccc1 (configuration not stated)	-11	0	0	0	0	0	3.9%
CCC(C)c1ccc(N(C(=O)c2ccco2)C(C(=O)NC2CCCC2)c2cccnc2)cc1 (configuration not stated)	0	-	0	0	-	-	-
CCn1c(CCc2nc3ccccc3[nH]2)n[nH]c1=S	0	0	0	0	-	-	-
O=CNC(=O)c1ccccc1C(=O)O	0	0	0	0	-	-	-
COc1ccc(CNCC(O)COc2ccc(C)cc2[N+](=O)[O-])cc1 (configuration not stated)	-8.7	0	0	0	0	0	61%
CC(CCCN(C)C)C(Cc1ccccc1)c1ccccc1 (configuration not stated)	-6.4	0	-	-	0	0	4.0%
Cc1ccccc1N(C(=O)c1snc(C(N)=O)c1N)C(C(=O)NC1CCCC1)c1ccco1 (configuration not stated)	0	0	0	0	-	-	-
Cc1c(NC(=O)COC(=O)c2ccc(Br)o2)c(=O)n(-c2ccccc2)n1C	0	0	0	0	0	0	0
CCOCc1cn(CC(=O)c2ccc([N+](=O)[O-])cc2)c(C)nc1=N	0	0	0	0	0	0	0
CCOC(=O)NN1C(=O)c2ccccc2NC1c1ccccc1 (configuration not stated)	0	0	0	0	-	-	-
Cc1ccc(CSc2nnc(CCNC(=O)OC(C)(C)C)o2)cc1	-11	0	0	0	0	0	60%
Cc1cccc(N(CC(=O)NCC2CCCO2)C(=O)CNS(=O)(=O)c2ccc(Cl)cc2)c1 (configuration not stated)	0	0	0	0	-	-	-
COc1ccc(CCNCC(O)COc2ccc(OC)cc2C(C)(C)C)cc1 (configuration not stated)	-6.2	0	43	0	61%	0	0
O=C(Cc1cccs1)Nc1nnc(-c2ccccc2)s1	0	0	0	0	-	-	-
O=C(c1ccc2c(c1)N(Cc1ccccc1)CCS2)N1CCCCC1	-5.8	0	0	0	0	0	0
CCc1noc(C)c1C(=O)Nc1cccc2ncccc12	0	0	0	0	-	-	-
COc1ccc(CN(C)CC(O)COC(c2ccccc2)c2ccccc2)c(OC)c1OC (configuration not stated)	-6	0	0	0	69%	0	0
